For some of these results: Entries with a potency or affinity are not part of this list.
What was measured:
Set-up in all cases: scale not given: direction of the effect not stated beside the values
[1] = molecular target: Protein translocase subunit SecA (Escherichia coli (strain K12)) (UniProt P10408); assay: Assay to Identify E. coli SecA ATPase Inhibitors; format: functional; conditions: 30 µM
[2] = molecular target: T1, Ubiquitin-activating enzyme e1, putative (Leishmania donovani (strain BPK282A1)) (UniProt E9BSI1); assay: Leishmania donovani Ubiquitin Activating Enzyme (LdE1); format: functional; conditions: 30 µM
T1 sequence (whole entry): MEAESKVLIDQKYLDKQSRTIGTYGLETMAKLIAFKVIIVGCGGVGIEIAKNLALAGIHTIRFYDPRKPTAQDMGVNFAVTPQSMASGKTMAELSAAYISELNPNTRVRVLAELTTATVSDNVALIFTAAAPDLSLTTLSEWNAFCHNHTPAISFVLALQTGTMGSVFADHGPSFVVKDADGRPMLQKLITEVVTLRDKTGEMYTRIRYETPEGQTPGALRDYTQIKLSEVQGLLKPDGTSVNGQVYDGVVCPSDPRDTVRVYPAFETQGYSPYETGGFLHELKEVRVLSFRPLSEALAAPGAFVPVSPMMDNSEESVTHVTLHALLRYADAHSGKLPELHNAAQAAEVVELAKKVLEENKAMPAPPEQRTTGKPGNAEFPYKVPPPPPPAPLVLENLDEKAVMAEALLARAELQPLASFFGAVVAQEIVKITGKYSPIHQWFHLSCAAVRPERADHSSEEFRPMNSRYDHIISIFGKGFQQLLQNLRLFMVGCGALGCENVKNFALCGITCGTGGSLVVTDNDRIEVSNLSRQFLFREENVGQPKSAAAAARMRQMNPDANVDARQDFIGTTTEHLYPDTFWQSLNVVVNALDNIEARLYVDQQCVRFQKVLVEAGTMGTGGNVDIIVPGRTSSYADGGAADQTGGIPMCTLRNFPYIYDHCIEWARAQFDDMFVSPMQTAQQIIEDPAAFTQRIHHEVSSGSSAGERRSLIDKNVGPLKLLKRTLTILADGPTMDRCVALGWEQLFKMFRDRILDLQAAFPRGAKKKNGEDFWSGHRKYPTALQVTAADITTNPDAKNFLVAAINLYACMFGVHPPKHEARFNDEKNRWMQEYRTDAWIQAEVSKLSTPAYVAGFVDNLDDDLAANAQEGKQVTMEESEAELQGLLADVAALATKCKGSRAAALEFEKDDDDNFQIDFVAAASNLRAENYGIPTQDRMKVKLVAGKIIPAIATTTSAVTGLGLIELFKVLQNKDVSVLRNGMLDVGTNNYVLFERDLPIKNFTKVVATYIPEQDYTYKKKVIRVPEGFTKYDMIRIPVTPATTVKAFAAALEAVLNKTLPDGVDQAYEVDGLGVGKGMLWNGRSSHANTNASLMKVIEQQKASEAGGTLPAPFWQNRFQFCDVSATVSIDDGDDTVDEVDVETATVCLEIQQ

[3] = molecular target: AMP-activated protein kinase, AMPK (Homo sapiens) (UniProt P54646+O43741+P54619+Q9UGJ0+Q9Y478+Q13131+Q9UGI9); assay: AMP-dependent Kinase enzyme assay. An in vitro enzyme assay that detects ADP turnover that is directly proportional to AMPK activity. This uses naive AMPK that is activated during the assay with MK-8722; format: functional; conditions: 30 µM
[4] = molecular target: Sialic acid-binding Ig-like lectin 9 (Homo sapiens) (UniProt Q9Y336); assay: Hs-Siglec9 ALPHAscreen SOP 20170721; conditions: 10 µM
Chain of Sialic acid-binding Ig-like lectin 9 (Homo sapiens) (Q9Y336 whole entry): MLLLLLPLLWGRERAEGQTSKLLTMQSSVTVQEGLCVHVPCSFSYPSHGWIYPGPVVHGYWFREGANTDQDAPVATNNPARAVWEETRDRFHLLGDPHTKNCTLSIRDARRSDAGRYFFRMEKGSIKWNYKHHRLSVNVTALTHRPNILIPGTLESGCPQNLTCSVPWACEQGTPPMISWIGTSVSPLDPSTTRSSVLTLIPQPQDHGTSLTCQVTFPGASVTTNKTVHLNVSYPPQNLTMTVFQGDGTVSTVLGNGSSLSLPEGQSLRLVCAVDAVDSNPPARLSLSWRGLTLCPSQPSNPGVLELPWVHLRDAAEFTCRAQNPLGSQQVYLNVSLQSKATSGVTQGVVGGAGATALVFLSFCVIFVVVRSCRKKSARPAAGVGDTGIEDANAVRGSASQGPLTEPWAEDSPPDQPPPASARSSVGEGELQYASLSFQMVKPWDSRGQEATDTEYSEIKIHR

Trypanosoma cruzi = assay: Trypanosoma cruzi phosphomannomutase and mannose-1-phosphate guanylyltransferase assay; format: functional; conditions: 10 µM
[5] = molecular target: T2, Arginase-2, mitochondrial (Homo sapiens) (UniProt P78540); assay: in vitro enzyme assay to detect the production of urea directly proportional to the activity of Arginase II; format: functional; conditions: 33.3 µM; note: in the data most compounds retested in dose-response had high values
T2 sequence (whole entry): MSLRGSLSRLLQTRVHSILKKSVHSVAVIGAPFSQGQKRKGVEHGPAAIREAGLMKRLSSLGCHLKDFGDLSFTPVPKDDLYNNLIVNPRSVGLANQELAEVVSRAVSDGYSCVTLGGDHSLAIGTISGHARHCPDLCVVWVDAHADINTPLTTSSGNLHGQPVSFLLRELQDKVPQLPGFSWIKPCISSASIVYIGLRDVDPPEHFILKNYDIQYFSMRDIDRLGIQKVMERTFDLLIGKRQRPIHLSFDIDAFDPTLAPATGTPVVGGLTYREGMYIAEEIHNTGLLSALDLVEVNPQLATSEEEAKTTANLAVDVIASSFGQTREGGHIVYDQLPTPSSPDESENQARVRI

[6] = molecular target: T3, Proteasome subunit beta (Trypanosoma cruzi) (UniProt O96673); assay: Trypanosoma cruzi proteasome chymotrypsin-like activity (TcProtChymo) assay.; note: in the data most compounds retested in dose-response had high values; format: functional; conditions: 9.37 µM
T3 sequence (whole entry): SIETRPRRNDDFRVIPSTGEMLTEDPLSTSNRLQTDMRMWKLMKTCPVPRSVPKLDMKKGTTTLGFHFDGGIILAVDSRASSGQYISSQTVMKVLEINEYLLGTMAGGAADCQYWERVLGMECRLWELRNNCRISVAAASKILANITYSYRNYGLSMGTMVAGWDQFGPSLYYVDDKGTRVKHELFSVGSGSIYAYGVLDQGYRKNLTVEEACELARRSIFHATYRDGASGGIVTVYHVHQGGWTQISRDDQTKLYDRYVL

Homo sapiens = species on record: Homo sapiens; assay: To identify inhibition of the IFN signalling (Jak-Stat) pathway via expression of an eGFP reporter gene under the control of an IFN-stimulated response element (ISRE) containing MxA promoter.; format: functional; conditions: 30 µM
[7] = molecular target: T4, Tyrosyl-tRNA synthetase, putative (Trypanosoma cruzi (strain CL Brener)) (UniProt Q4DSP6); assay: Trypanosoma cruzi tyrosyl tRNA synthetase (TcYRS) _High Tyrosine SOP; format: functional; conditions: 30 µM; note: in the data most compounds retested in dose-response had high values
T4 sequence (whole entry): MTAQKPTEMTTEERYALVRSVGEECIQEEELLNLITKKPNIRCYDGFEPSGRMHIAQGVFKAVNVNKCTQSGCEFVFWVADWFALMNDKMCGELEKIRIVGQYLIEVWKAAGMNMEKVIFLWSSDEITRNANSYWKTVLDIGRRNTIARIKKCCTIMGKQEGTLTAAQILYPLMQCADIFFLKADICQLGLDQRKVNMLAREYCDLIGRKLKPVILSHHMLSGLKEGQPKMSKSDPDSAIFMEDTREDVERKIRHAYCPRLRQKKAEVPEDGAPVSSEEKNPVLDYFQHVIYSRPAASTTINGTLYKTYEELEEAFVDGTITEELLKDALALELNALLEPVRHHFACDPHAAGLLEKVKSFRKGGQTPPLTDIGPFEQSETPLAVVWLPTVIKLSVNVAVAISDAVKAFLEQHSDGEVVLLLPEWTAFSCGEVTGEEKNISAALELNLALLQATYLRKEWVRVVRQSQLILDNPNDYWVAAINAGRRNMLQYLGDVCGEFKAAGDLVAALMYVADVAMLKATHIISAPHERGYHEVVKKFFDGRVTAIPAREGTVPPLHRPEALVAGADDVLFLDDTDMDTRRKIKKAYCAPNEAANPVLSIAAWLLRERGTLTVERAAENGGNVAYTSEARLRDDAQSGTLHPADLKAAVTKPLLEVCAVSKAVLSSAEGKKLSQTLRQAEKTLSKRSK

[8] = molecular target: T4, Tyrosyl-tRNA synthetase, putative (Trypanosoma cruzi (strain CL Brener)); assay: Trypanosoma cruzi tyrosyl tRNA synthetase (TcYRS) SOP; format: functional; conditions: 30 µM
[9] = molecular target: Chromo domain-containing protein 1 (Saccharomyces cerevisiae (strain ATCC 204508 / S288c) (Baker's yeast)) (UniProt P32657); assay: ScCHD-1 Enzyme Inhibition Assay; format: functional; conditions: 30 µM; note: in the data most compounds retested in dose-response had high values
Chain of Chromo domain-containing protein 1 (Saccharomyces cerevisiae (strain ATCC 204508 / S288c) (Baker's yeast)) (P32657 whole entry, the tested form may be a part): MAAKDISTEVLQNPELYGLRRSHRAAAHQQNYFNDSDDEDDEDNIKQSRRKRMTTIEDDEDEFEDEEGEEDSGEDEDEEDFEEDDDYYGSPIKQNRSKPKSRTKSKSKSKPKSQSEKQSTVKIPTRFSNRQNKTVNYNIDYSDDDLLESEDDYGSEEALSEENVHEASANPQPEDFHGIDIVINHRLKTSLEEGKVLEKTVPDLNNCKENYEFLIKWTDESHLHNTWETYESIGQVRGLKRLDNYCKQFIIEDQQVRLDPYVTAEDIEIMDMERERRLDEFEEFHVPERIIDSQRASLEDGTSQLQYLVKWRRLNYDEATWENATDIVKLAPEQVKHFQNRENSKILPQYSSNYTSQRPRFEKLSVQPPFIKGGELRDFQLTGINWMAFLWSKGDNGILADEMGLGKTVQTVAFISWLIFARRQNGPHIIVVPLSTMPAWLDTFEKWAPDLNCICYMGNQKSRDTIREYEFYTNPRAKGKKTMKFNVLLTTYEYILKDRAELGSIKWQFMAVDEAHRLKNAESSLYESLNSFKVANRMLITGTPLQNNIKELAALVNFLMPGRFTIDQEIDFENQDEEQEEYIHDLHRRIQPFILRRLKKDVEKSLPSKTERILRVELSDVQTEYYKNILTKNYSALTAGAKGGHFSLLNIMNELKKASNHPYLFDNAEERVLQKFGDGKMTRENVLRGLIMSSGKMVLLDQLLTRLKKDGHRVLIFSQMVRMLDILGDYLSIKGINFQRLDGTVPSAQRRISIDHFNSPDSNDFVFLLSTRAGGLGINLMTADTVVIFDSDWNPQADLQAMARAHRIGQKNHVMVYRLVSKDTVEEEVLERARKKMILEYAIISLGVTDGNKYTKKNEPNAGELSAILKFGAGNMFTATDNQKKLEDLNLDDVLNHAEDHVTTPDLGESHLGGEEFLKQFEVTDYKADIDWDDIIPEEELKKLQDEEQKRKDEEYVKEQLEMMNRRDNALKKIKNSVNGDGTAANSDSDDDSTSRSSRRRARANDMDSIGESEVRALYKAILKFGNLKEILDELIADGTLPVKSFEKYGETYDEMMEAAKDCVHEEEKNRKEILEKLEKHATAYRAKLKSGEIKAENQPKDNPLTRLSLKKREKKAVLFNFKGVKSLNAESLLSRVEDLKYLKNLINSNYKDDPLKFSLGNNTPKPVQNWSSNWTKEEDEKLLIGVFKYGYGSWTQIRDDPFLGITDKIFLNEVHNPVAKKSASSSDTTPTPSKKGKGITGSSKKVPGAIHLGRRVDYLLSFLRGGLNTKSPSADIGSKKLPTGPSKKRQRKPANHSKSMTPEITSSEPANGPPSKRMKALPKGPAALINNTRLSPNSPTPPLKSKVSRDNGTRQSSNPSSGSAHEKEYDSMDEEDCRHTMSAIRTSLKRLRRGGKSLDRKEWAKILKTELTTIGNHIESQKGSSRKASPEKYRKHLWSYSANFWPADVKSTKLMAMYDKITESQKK

Chain of Protein translocase subunit SecA (Escherichia coli (strain K12)) (P10408 whole entry): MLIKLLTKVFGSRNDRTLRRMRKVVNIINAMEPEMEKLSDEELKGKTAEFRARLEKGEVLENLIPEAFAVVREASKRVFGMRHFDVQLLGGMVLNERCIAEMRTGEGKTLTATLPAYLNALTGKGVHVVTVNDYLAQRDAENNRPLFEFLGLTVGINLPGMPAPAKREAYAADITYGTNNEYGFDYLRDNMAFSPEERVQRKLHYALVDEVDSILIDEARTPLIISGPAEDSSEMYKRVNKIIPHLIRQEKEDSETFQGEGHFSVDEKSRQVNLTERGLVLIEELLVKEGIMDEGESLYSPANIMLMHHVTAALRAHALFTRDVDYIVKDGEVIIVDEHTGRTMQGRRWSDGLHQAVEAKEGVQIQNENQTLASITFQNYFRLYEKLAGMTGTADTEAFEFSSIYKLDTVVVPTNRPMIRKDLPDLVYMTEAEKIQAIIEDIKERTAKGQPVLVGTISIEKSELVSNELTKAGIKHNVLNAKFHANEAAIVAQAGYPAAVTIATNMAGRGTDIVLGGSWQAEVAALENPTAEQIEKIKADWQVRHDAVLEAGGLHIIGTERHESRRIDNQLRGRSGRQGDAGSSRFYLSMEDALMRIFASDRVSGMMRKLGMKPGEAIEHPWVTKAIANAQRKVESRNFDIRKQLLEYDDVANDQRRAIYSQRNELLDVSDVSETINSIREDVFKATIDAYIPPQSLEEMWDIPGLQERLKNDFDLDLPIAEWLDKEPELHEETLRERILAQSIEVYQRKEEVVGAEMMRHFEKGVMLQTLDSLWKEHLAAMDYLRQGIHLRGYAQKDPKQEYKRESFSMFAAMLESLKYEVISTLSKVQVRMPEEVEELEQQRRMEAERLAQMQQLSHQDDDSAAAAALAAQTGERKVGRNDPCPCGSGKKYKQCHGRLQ

SMILES | Percent Effect [1] [%] | Percent Effect [2] [%] | Percent Effect [3] [%] | Percent Effect [4] [%] | Percent Effect (Trypanosoma cruzi) [%] | Percent Effect [5] [%] | Percent Effect [6] [%] | Percent Effect (Homo sapiens) [%] | Percent Effect [7] [%] | Percent Effect [8] [%] | Percent Effect [9] [%]
Cn1cnc2c1CCN(CCCOc1ccc(C#N)cc1)C2 | -7.51 | 2.53 | -0.357 | -0.18 | -2.93 | -1.14 | 5.98 | 20.4 | -0.493 | -1.27 | -3.4
CCCc1nc(N2Cc3cnn(Cc4ccc(F)cc4)c3C2)no1 | -3.65 | 5.33 | 7.03 | 2.42 | -2.04 | 2.6 | 14.1 | 19.7 | 4.92 | 11.1 | -7.25
COCC1CN(C(=O)c2ccnnc2)Cc2c1cnn2C (stereo not given) | -3.58 | -5.33 | 7.75 | -1.95 | 4.33 | -3.5 | 9.6 | 9.47 | 4.25 | 1.28 | -4.09
CCOc1nc2cccnc2n(CC(=O)NCCOC)c1=O | -0.937 | 23.4 | 3.02 | -0.135 | 3.85 | -1.94 | 10.4 | 3.76 | 3.17 | 11.5 | -9.72
CS(=O)(=O)NC[C@H]1OC[C@@H]2CCN(Cc3ccc(F)cc3)C[C@@H]21 | 0.854 | 13.3 | 2.13 | -0.611 | -1.74 | -27.8 | 7.35 | 13.4 | 3.12 | 15 | -6.75
CN(C)S(=O)(=O)N1CCC(Oc2cnccn2)CC1 | -5.97 | 13 | -2.04 | 3.81 | 1.28 | -1.94 | 20.2 | 6.27 | 4.23 | 14.1 | -9.34
Cc1cnn(CCNCc2ccc(C#N)cc2F)c1 | -5.04 | 10.8 | -4.08 | 8.42 | -2.51 | 0.554 | 5.75 | 7.34 | 6.93 | 13.4 | -0.768
Cc1nnc2n1CCN(CCC(=O)Nc1sccc1C#N)C2 | -2.38 | 13.2 | -4.92 | 7.34 | 0.84 | -0.719 | 10.4 | 9.54 | 6.4 | 18.5 | -2.88
Cc1nc(CCNC(=O)N2CCC(Cc3cnn(C)c3)C2)cs1 (stereo not given) | -5.52 | 2.63 | 9.75 | 4.12 | -0.682 | 116 | 19.9 | -10.1 | 2.13 | 5.2 | -2.02
CN(Cc1ccco1)[C@@H]1CN(C(=O)c2ccnnc2)[C@@H]2CCCO[C@H]12 | -2.54 | 2.74 | -7.68 | 19.2 | 7.74 | -2.4 | 13.4 | -41.3 | 3.12 | 13.6 | -1.74
O=C(c1ccc[nH]1)N1C[C@H]2CC[C@@H]1CN(C1Cc3ccccc3C1)C2 | -0.308 | 8.11 | -3.81 | 12.3 | 3.62 | 23.1 | 10.7 | -4.7 | 6.45 | 18.5 | -2.58
CN(Cc1ccncc1)CC(c1cccs1)N1CCOCC1 (stereo not given) | -5.66 | -29.7 | -4.64 | 13.6 | 8.63 | -2.03 | 5.57 | 19.6 | 5.94 | 13.4 | -2.66
CC(C)(C)c1n[nH]c(C2CN(C(=O)c3cc(Cl)c[nH]3)CCO2)n1 (stereo not given) | -6.35 | 15.8 | 3.14 | 10.4 | 3.99 | -5.92 | 17.2 | -3.03 | 2.13 | 15.6 | -6.65
CCn1ccnc1CN1CCN(CC(=O)NC(C)(C#N)C2CC2)CC1 (stereo not given) | 1.69 | 15.8 | -1.29 | -1.29 | -8.84 | -3.45 | 18.9 | 16.7 | 5.39 | 9.76 | -5.07
Cc1cc(C(=O)N2CCCCC2C)ccc1NCC(=O)N1CCOCC1 (stereo not given) | -3.46 | 18.2 | 9.95 | -0.936 | 8.8 | 5.69 | 15.5 | 29.1 | -2.91 | 24.4 | -5.86
CCN1CCN(c2ccc(F)cc2C(C)NCc2ccncc2)CC1 (stereo not given) | -5.73 | 0 | -10.3 | -1.77 | -2.25 | -3.72 | 9.7 | 6.08 | 3.23 | 6.17 | -0.559
COC(=O)c1cccc(C(=O)N2CCCCC2CCn2ccnc2C)c1 (stereo not given) | -7.31 | 8 | 0.551 | 4.41 | 0.487 | -0.521 | 25.5 | 13.4 | 3.83 | 11.1 | -2.11
O=C(Cc1cccc(F)c1)NCCNCc1ccco1 | -9.13 | 2.6 | 7.05 | -0.647 | -3.37 | -2.13 | 7.09 | 34.8 | 3.88 | 2.44 | -7.92
CCOC(=O)c1sc(NC(=O)CN(C)S(C)(=O)=O)c(C#N)c1C | -1.3 | 10.4 | 11.5 | -2.4 | -1.87 | 4.52 | 9.4 | 21.1 | 3.17 | 14.1 | -8.72
O=C(c1ccc[nH]1)N1CCc2c(COCC3CC3)cncc2C1 | 0.487 | 13.5 | 0.508 | -7.71 | -4.99 | 0.955 | 29.1 | 0.5 | 3.24 | 12.8 | 0.2
